Shown are actives, neighbours in structure and some others; about 7.5% of the full set was active somewhere.
RORg inh: qHTS for inhibitors of ROR gamma transcriptional activity. Nuclear receptor ROR-gamma (Mus musculus), P51450. Drosophila S2 Gal4-RORgamma UAS-luciferase reporter, 20 h. Potency, µM (highest dose often 53.6 µM), for the others: at the top dose activity change, negative = inhibition, hits mostly inhibitors. actives 5.4% (n = 310,000). AID 2551, 2010; further: potency means the concentration at half of the fitted maximal effect; nearly all actives have a fitted effect of over 60% in size
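Schneider cells (Drosophila), stable Gal4 DBD–ROR gamma + UAS-luc; 1 hr cmpd preincubation; Cu2+ induction 700 uM final; 20 hr ambient; luminescence.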
B2AR arrestin: qHTS assay of beta-arrestin-biased ligands of beta2-adrenergic receptor | beta-arrestin recruitment to beta2AR, cell-based reporter | Potency, µM (series often up to 46.1 µM), for the others: at the top dose activation, hits mostly activators | actives 0.02% (n = 330,000);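 further: potency means the concentration at half of the fitted maximal effect; 0% = DMSO controls and full agonism = EC100 isoproterenol or metaproterenol; nearly all actives have a fitted effect of over 65% in size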
ELG1 repair inh: qHTS screen for small molecules that inhibit ELG1-dependent DNA repair in human embryonic kidney (HEK293T) cells expressing luciferase-tagged ELG1 | HEK293T ELG1-luciferase reporter, luminescence, 16 h; DNA damage induced by 5-fluorouridine | Potency, µM (top dose mostly 46.1 µM), inactives show top-dose activity change, negative = inhibition, hits mostly inhibitors | actives 2.3% (n = 330,000); further: potency means the concentration at half of the fitted maximal effect; nearly all actives have a fitted effect of over 55% in size
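In this reporter screen, reduction of luminescence relative to DMSO vehicle indicated activity. Compounds and 5-fluorouridine were added together to 2,000 cells per well, incubated for 16 hr at 37 °C, then developed with ONE-Glo.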
TSHR antag: Antagonists of the Thyroid Stimulating Hormone Receptor: HTS campaign; Thyrotropin receptor (Homo sapiens), P16473; TSHR-expressing cells, TSH-stimulated cAMP HTRF, 2 h; stronger effect = lower value; activity change, negative = inhibition, % at 11.5 µM; actives 0.2% (n = 330,000);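 active means activity change below a set negative limit, meaning inhibition stronger than a set level, cut at about -70% in these data; inconclusive means activity change between two set negative limits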
Target sequence (P16473 whole entry, looked up): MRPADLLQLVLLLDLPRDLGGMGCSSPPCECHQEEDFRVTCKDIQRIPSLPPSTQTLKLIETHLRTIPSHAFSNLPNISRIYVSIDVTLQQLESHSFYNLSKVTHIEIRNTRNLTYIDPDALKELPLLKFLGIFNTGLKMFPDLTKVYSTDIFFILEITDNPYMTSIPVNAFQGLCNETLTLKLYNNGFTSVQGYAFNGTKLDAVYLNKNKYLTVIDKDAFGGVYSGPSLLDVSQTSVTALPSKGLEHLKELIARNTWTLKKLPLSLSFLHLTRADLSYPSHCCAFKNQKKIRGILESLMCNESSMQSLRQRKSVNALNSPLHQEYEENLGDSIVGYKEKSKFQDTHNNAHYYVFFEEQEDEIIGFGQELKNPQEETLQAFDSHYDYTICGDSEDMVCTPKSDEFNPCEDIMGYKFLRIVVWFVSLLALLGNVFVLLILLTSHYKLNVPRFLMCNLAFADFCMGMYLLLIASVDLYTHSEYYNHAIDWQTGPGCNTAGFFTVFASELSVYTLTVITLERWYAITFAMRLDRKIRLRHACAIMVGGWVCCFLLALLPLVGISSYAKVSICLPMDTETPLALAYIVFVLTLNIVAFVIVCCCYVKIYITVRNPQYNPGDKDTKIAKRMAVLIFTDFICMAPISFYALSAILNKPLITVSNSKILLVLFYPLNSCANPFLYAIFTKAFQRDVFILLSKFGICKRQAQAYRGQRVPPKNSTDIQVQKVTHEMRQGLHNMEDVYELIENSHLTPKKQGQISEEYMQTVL
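Competitive HTRF cAMP read-out (cryptate anti-cAMP antibody, cAMP-d2; 30 min, room temperature) in freshly harvested TSHR cells. Compounds added before TSH at EC80 (4nM final), followed by 2 hours' incubation at 37 deg C.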
Gal4-VP16 FLuc: VP16 counterscreen qHTS for inhibitors of ROR gamma transcriptional activity; Drosophila S2 Gal4-VP16 UAS-luciferase, luminescence, 20 h; Potency, µM (highest dose often 53.6 µM), for the others: at the top dose activity, negative = inhibition, usual class: inhibitors; actives 3.5% (n = 310,000); AID 2546, 2010;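 further: Gal4-VP16 expression switched on by copper sulfate through the metallothionein promoter; potency means the concentration at half of the fitted maximal effect; nearly all actives have a fitted effect of over 50% in size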
An asterisk follows results filed as active; ? = inconclusive; nt = not tested or not shown; [ ] = dose if it differs, or a comment. Unless noted, the call rests on the fitted dose curve; in most records, active means well fitted curve in the direction sought with a large enough effect; inconclusive means small, poorly fitted or top-dose-only effect, or another doubt; inactive means no such curve, though single readings can be large; an effect the other way counts as inactive or inconclusive. Unless noted, on the % scale 0 is the no-effect control and ±100 the full control effect.

SMILES	RORg inh	B2AR arrestin	ELG1 repair inh	TSHR antag	Gal4-VP16 FLuc
COc1cc(OC)c(OC)cc1/C=N/n1c(COc2ccccc2)n[nH]c1=S	-39%	0%	-12%	-3	-9%
CSc1ncnc2c1ccn2CC(=O)Nc1ccc(C)c(C)c1	nt	0%	16%	-3	nt
Nc1nc(Cl)nc2c1ncn2C1OC(CO)C(O)C1F (stereo unspecified)	-34%	nt	nt	nt	?
Cc1cc(C=C2C(=O)CCCC2=O)c(C)n1-c1ccccc1	8.9µM*	0%	23%	3	-4%
O=C(CCl)N1CCN(S(=O)(=O)c2ccc3c(c2)OCCCO3)CC1	nt	1%	18µM*	7	nt
COc1cc(/C=C2/C(C)=C(C#N)c3nc(N)c(C#N)c(C)c32)ccc1OCC(=O)O	4%	0%	-17%	-6	-7%
CC(C)(C)OC(=O)[C@H](Cc1ccccc1)NC(=O)c1nc[nH]c1C(=O)N1CCN(c2ccccc2)CC1	-12%	0%	1%	23	?
COCCNC(=O)C(=O)N/N=C/c1ccc(C(=O)OC)cc1	0%	0%	4%	2	-11%
CCOc1ccc(-c2cc(CCCC(=O)NCc3ccc(C)cc3)no2)cc1	1.3µM*	0%	?	-18	?
O=C1NC(=S)SC1=C1CCCCCC1	8%[10 µM]	0%	5%	-81*	?
COc1ccc(OC)c(-c2csc(NC(=O)Cc3ccc(F)cc3)n2)c1	-5%	0%	-20%	-14	-14%
Cc1ccc(N2CN(Cc3ccco3)CNC2=S)cc1	11µM*	0%	-15%	-1	?
COc1cc(C(=O)Oc2cccc(Nc3ncnc4ccccc34)c2)cc(OC)c1OC	33%	0%	2.9µM*	-49	?
CCCN1CCC(=O)N(CCN=[N+]=[N-])CC1	-1%	-1%	12%	-7	-2%
O=C(c1ccc(Cn2c(=S)[nH]c3ccc(Br)cc3c2=O)cc1)N1CCN(C2CCCCC2)CC1	11µM*	0%	?	7	?
O=C(Nc1nc2ccccc2[nH]1)C1CC1	?	-1%	18%	-9	?
CCN(Cc1ccccc1)C(=O)/C=C/c1ccccc1[N+](=O)[O-]	37%	0%	-9%	-1	-2%
CC1CN(c2cc(-c3ccccc3)c3ccccc3n2)CC(C)O1 (stereo unspecified)	14%	0%	-6%	-13	1%
CC1CCCN(c2ccc(C(=O)Nc3ccc4c(c3)OCO4)cc2[N+](=O)[O-])C1 (stereo unspecified)	?	-2%	21µM*	-31	-1%
Clc1ccc(-n2cccc2CN2CCc3c([nH]c4ccccc34)C2c2ccccn2)nc1 (stereo unspecified)	13µM*	0%	-5%	-3	-6%
CCC(=O)CC	-4%	nt	nt	nt	-2%
CCOc1ccccc1NC(=S)NC1CCCCC1	15%	0%	-8%	-2	-6%
CCN(CC)S(=O)(=O)c1ccc(N=Nc2c(C)[nH]n(C(N)=S)c2=O)cc1	0.05µM*	?	?	-4	0.013µM*
O=C(NCCN1C(=O)S/C(=C\c2ccc(Cl)cc2)C1=O)c1ccc(F)c(S(=O)(=O)N2CCOCC2)c1	?	-1%	?	1	-18%
C=CC[C@@H](CC(=O)N[C@H](CO)Cc1ccccc1)C(=O)N[C@H](COC(=O)[C@@H](CC=C)Cc1ccc(F)cc1)Cc1c[nH]c2ccccc12	nt	4%	21µM*	-31	nt
SMILES	RORg inh	B2AR arrestin	ELG1 repair inh	TSHR antag	Gal4-VP16 FLuc
CCc1cccc(CC)c1NC(=O)CSc1nc2ccc(N3C(=O)C4C(C3=O)[C@H]3C=C[C@@H]4C3)cc2s1 (stereo partly specified)	88%	0%	?	-8	-10%
Cc1ccc(S(=O)(=O)CNC(=O)c2ccccc2)cc1	?	0%	11%	50	-21%
CCN(CC)S(=O)(=O)c1cccc(NC(=O)CNc2cccc(S(=O)(=O)N3CCCC3)c2)c1	-35%	-1%	0.33µM*	-41	0.71µM*
COc1cc(/C=C/c2ccc3cccc(O)c3n2)cc(OC)c1OC	?	1%	?	-3	?
CC(C)C(=O)Nc1nc(-c2ccc3c(c2)CCN3C(=O)C2CC2)cs1	14%	0%	30%	-2	16%
CC(C)OC(=O)[C@@H]1CC[C@H](C)[C@@H](CCCC=O)O1	-3%	nt	nt	nt	3%
CCn1ccnc1CNCc1cn(-c2cc(C)ccc2C)nc1-c1ccccc1	14µM*	0%	-21%	-12	-21%
CCOc1nc(NCc2ccco2)nc(Nc2ccc(OC)cc2)n1	?	0%	?	-4	?
NNc1ncnc2sc3c(c12)CCC3	3.2µM*	0%	?	-7	4µM*
CC(C)(C)c1ccc(/C=N/NC(=S)NC2CCCCC2)cc1	1.1µM*	0%	-11%	3	3.2µM*
CS(=O)(=O)c1cc([N+](=O)[O-])c(Sc2nc3ccccc3[nH]2)c([N+](=O)[O-])c1	2.5µM*	0%	9%	12	3.2µM*
Cc1ccsc1C(=O)NCCC(c1ccccc1)c1ccccc1	85%	4%	-5%	-9	-2%
Cc1cc(N2CCC(C)CC2)nc(-n2nc(C)cc2C)n1	0.4µM*	0%	?	-5	1.3µM*
Cc1cccc(COc2ccccc2C(=O)OCC(=O)N(C)c2c(N)n(Cc3ccccc3)c(=O)[nH]c2=O)c1	4%	6%	21µM*	-7	0%
N#C/C(=C(/O)c1ccco1)c1nc2ccccc2[nH]1	7.1µM*	4%	-1%	-1	?
COC(=O)c1cc(OC)c(OC)cc1NC(=S)Nc1cccc(Cl)c1	4µM*	0%	14%	21	6.3µM*
C=C[C@@H]1[C@@H](C)[C@H](C)C(=O)C([C@H](O)C(C)C)[C@@H]1C (stereo partly specified)	-32%	nt	nt	nt	0%
CSC(=NC#N)N1CCN(c2c(C)cccc2C)CC1	11µM*	1%	-1%	-6	14%[10 µM]

Source: PubChem (National Center for Advancing Translational Sciences (NCATS))
